Among the test systems are HCT-15 colon; HT29 colon; SNB-75 CNS; SNB-19 CNS; U251 CNS; PC-3 prostate; SK-MEL-5 melanoma; UACC-62 melanoma; LOX IMVI melanoma; SK-MEL-28 melanoma.
Common to all, as to experiment: NCI-60 one-dose screen, 48 h (100 = growth as untreated, 0 = no growth, -100 = all killed)
Holding throughout (conditions): 10 µM unless noted

“And” between values parts separate entries of the source, which are not always exact repeats. Equal values may be shown once. Compounds without any hit were thinned out: in the full panel of roughly 83,000, 20% have a hit.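 Cells were grown in 96-well plates and exposed to the test compound at a single concentration for 48 hours; results are reported as percent growth, with values below 10 considered active.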 The source made the active and inactive calls.

The values below come from PubChem BioAssay (NCI).

For `CC(=O)c1cc2ccccc2o1`, the growth with HCT-15 colon is 99.6% (inactive); with HT29 colon, 95.4% (inactive); with SNB-75 CNS, 101% (inactive); with SNB-19 CNS it was 108% (inactive); with U251 CNS it was 109% (inactive); with PC-3 prostate, 99.9% (inactive). Further, the growth is 101% (inactive) in the assay on SK-MEL-5 melanoma, 102% (inactive) with UACC-62 melanoma, 95.3% (inactive) with LOX IMVI melanoma and 96.6% (inactive) in the assay on SK-MEL-28 melanoma.

For the molecule `COc1ccc([N+](=O)[O-])cc1OC`, the growth with HCT-15 colon is 96.3% (inactive) and 98.9% (inactive); in the assay on HT29 colon, 112% (inactive) and 101% (inactive); in the assay on SNB-75 CNS, 98% (inactive); with SNB-19 CNS it was 102% (inactive) and 107% (inactive); in the assay with U251 CNS, 104% (inactive) and 95.6% (inactive); with PC-3 prostate, 94.1% (inactive) and 102% (inactive). Also, the growth in the assay with SK-MEL-5 melanoma was 104% (inactive) and 106% (inactive); with UACC-62 melanoma, 104% (inactive) and 107% (inactive); in the assay on LOX IMVI melanoma it was 98.2% (inactive) and 101% (inactive); in the assay with SK-MEL-28 melanoma, 95.9% (inactive) and 107% (inactive).

For `Cc1cc(Cl)nc(Nc2ccccc2)n1`, the growth in the assay with HCT-15 colon is 97.4% (inactive); in the assay with HT29 colon, 104% (inactive); with SNB-75 CNS, 96.2% (inactive); with SNB-19 CNS, 103% (inactive); with U251 CNS, 98.7% (inactive); in the assay with PC-3 prostate it was 96.8% (inactive). The growth in the assay on SK-MEL-5 melanoma is 97.2% (inactive); in the assay on UACC-62 melanoma it was 90.2% (inactive); in the assay with LOX IMVI melanoma, 97% (inactive); in the assay with SK-MEL-28 melanoma it was 109% (inactive).

`CCOP(=O)(OCC)/C(C#N)=C/c1c(C)[nH]c2ccccc12`: the growth is 108% (inactive) in the assay on HCT-15 colon; 106% (inactive) with HT29 colon; 49.8% (inactive) in the assay on SNB-75 CNS; 94.6% (inactive) with SNB-19 CNS; 88.9% (inactive) with U251 CNS; 83.3% (inactive) with PC-3 prostate. The growth in the assay on SK-MEL-5 melanoma was 91.3% (inactive); in the assay on UACC-62 melanoma it was 82.3% (inactive); in the assay on LOX IMVI melanoma it was 89.7% (inactive); in the assay on SK-MEL-28 melanoma it was 113% (inactive).

Turning to `Cc1cc2nc3ccc(=[N+](C)C)cc-3sc2cc1N`, the growth in the assay on HCT-15 colon is 8.48% (active) and 7.46% (active); in the assay on HT29 colon, 3.91% (active) and 19.4% (inactive); with SNB-75 CNS, 88.2% (inactive) and 22.1% (inactive); in the assay on SNB-19 CNS it was -17.2% (active) and -4.45% (active); in the assay on U251 CNS, 1.01% (active) and -31% (active); in the assay on PC-3 prostate, -1.87% (active) and -5.43% (active). For the same molecule, the growth was -92.2% (active) and -90.1% (active) in the assay on SK-MEL-5 melanoma; -31.9% (active) and 23.3% (inactive) with UACC-62 melanoma; -19.1% (active) and -29.2% (active) with LOX IMVI melanoma; -9.76% (active) and 20.1% (inactive) in the assay on SK-MEL-28 melanoma.

On to `O=[N+]([O-])c1cccc(N=Cc2ccccc2)c1`, for which the growth in the assay with HCT-15 colon was 105% (inactive); in the assay with HT29 colon, 101% (inactive); in the assay on SNB-75 CNS, 96.7% (inactive); in the assay on SNB-19 CNS, 118% (inactive); in the assay with U251 CNS, 103% (inactive); with PC-3 prostate, 90.6% (inactive). Also, the growth in the assay with SK-MEL-5 melanoma is 104% (inactive); in the assay with UACC-62 melanoma it was 103% (inactive); in the assay with LOX IMVI melanoma, 102% (inactive); with SK-MEL-28 melanoma, 122% (inactive).

Consider `OC1CCCN(Cc2ccccc2)C1` (stereo not given), for which the growth with HCT-15 colon is 116% (inactive); in the assay on HT29 colon, 102% (inactive); in the assay on SNB-75 CNS, 113% (inactive); in the assay on SNB-19 CNS, 92.2% (inactive); with U251 CNS it was 120% (inactive); in the assay on PC-3 prostate, 97.4% (inactive). Also, the growth in the assay on SK-MEL-5 melanoma was 102% (inactive); with UACC-62 melanoma it was 91.1% (inactive); in the assay with LOX IMVI melanoma, 96.5% (inactive); with SK-MEL-28 melanoma, 108% (inactive).

In the case of `Cc1ccc(N)cc1S(=O)(=O)O`, the growth with HCT-15 colon is 107% (inactive) and 113% (inactive); with HT29 colon, 95.3% (inactive) and 124% (inactive); in the assay with SNB-75 CNS, 97.3% (inactive); with SNB-19 CNS it was 107% (inactive) and 108% (inactive); in the assay on U251 CNS, 106% (inactive) and 103% (inactive); in the assay on PC-3 prostate, 98.9% (inactive). Also, the growth in the assay on SK-MEL-5 melanoma was 112% (inactive) and 109% (inactive); with UACC-62 melanoma, 105% (inactive) and 108% (inactive); in the assay with LOX IMVI melanoma, 105% (inactive) and 109% (inactive); with SK-MEL-28 melanoma it was 109% (inactive) and 113% (inactive).

Regarding `Cn1c(-c2ccccc2)cc(=O)cc1-c1ccccc1`, the growth with HCT-15 colon was 22.7% (inactive); with HT29 colon, 24.7% (inactive); in the assay on SNB-75 CNS it was 119% (inactive); in the assay on SNB-19 CNS it was 89% (inactive); in the assay on U251 CNS, 82.7% (inactive); in the assay with PC-3 prostate it was 67.1% (inactive). For the same molecule, the growth in the assay with SK-MEL-5 melanoma is 95.3% (inactive); in the assay with UACC-62 melanoma it was 81.5% (inactive); in the assay on LOX IMVI melanoma, 73.2% (inactive); in the assay on SK-MEL-28 melanoma it was 118% (inactive).

Regarding `Cc1cc(=NO)cc(C)n1O`, the growth was 113% (inactive) in the assay on HCT-15 colon; 114% (inactive) in the assay with HT29 colon; 92.6% (inactive) with SNB-75 CNS; 103% (inactive) with SNB-19 CNS; 113% (inactive) in the assay on U251 CNS; 102% (inactive) in the assay with PC-3 prostate. The growth in the assay on SK-MEL-5 melanoma was 112% (inactive); in the assay with UACC-62 melanoma it was 102% (inactive); with LOX IMVI melanoma, 99.9% (inactive); with SK-MEL-28 melanoma, 112% (inactive).

Take `OCc1cccc(F)c1`: the growth in the assay on HCT-15 colon is 10.2% (inactive); with HT29 colon, 17.7% (inactive); in the assay on SNB-75 CNS, 102% (inactive); in the assay on SNB-19 CNS it was 92.2% (inactive); with U251 CNS it was 83.5% (inactive); in the assay on PC-3 prostate it was 91% (inactive). Moreover, the growth is 92.6% (inactive) with SK-MEL-5 melanoma, 84.7% (inactive) in the assay with UACC-62 melanoma, 76.8% (inactive) in the assay on LOX IMVI melanoma and 116% (inactive) in the assay on SK-MEL-28 melanoma.

For the molecule `Cc1cc(NC(=O)NC(=O)c2ccccc2N(C)C)ccc1Oc1ncc(Br)cn1`, the growth in the assay on HCT-15 colon is -31% (active) and 31% (inactive); with HT29 colon it was -15.9% (active) and 17% (inactive); in the assay with SNB-75 CNS, -28.2% (active) and 12.9% (inactive); with SNB-19 CNS, 29.2% (inactive) and 42.7% (inactive); in the assay on U251 CNS it was -43.4% (active); in the assay with PC-3 prostate, -10.1% (active) and 25.9% (inactive). For the same molecule, the growth with SK-MEL-5 melanoma was 2.16% (active) and 0.678% (active); in the assay with UACC-62 melanoma, 30.4% (inactive) and 37% (inactive); in the assay on LOX IMVI melanoma, 27.3% (inactive) and 49.7% (inactive); in the assay with SK-MEL-28 melanoma, 68.1% (inactive).
